# Measurements taken from the supplement of paper PMC11001985.
# Values without a mark were called inactive.
# Compound: C#CCNC(=O)CCSSCCC(=O)NCCc1ccc(C=O)c(C=O)c1
# Assay: lysine labeling ratio R10:1 (500 µM / 50 µM probe), SILAC-ABPP in living cells; higher = lower intrinsic lysine reactivity toward the probe, active = 2 or less
# Conditions: HeLa; probe concentrations 500 vs 50 µM
# Procedure, shortened: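 An alkyne-tagged lysine probe with a disulfide linker labelled living HeLa cells in PBS at room temperature at either 50 µM or 500 µM, using SILAC light and heavy cells in forward and reverse label swaps. Lysates were mixed, clicked to biotin-azide, trypsin-digested, enriched on neutravidin, DTT-released, alkylated and measured by LC-MS/MS on a TIMS-TOF Pro. Each lysine's R is the filtered median high-probe/low-probe MS1 peptide ratio, combined as the median over forward and reverse replicates, with 20 as the upper limit.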
# UniProt Q15149, sequence (Q15149 whole entry): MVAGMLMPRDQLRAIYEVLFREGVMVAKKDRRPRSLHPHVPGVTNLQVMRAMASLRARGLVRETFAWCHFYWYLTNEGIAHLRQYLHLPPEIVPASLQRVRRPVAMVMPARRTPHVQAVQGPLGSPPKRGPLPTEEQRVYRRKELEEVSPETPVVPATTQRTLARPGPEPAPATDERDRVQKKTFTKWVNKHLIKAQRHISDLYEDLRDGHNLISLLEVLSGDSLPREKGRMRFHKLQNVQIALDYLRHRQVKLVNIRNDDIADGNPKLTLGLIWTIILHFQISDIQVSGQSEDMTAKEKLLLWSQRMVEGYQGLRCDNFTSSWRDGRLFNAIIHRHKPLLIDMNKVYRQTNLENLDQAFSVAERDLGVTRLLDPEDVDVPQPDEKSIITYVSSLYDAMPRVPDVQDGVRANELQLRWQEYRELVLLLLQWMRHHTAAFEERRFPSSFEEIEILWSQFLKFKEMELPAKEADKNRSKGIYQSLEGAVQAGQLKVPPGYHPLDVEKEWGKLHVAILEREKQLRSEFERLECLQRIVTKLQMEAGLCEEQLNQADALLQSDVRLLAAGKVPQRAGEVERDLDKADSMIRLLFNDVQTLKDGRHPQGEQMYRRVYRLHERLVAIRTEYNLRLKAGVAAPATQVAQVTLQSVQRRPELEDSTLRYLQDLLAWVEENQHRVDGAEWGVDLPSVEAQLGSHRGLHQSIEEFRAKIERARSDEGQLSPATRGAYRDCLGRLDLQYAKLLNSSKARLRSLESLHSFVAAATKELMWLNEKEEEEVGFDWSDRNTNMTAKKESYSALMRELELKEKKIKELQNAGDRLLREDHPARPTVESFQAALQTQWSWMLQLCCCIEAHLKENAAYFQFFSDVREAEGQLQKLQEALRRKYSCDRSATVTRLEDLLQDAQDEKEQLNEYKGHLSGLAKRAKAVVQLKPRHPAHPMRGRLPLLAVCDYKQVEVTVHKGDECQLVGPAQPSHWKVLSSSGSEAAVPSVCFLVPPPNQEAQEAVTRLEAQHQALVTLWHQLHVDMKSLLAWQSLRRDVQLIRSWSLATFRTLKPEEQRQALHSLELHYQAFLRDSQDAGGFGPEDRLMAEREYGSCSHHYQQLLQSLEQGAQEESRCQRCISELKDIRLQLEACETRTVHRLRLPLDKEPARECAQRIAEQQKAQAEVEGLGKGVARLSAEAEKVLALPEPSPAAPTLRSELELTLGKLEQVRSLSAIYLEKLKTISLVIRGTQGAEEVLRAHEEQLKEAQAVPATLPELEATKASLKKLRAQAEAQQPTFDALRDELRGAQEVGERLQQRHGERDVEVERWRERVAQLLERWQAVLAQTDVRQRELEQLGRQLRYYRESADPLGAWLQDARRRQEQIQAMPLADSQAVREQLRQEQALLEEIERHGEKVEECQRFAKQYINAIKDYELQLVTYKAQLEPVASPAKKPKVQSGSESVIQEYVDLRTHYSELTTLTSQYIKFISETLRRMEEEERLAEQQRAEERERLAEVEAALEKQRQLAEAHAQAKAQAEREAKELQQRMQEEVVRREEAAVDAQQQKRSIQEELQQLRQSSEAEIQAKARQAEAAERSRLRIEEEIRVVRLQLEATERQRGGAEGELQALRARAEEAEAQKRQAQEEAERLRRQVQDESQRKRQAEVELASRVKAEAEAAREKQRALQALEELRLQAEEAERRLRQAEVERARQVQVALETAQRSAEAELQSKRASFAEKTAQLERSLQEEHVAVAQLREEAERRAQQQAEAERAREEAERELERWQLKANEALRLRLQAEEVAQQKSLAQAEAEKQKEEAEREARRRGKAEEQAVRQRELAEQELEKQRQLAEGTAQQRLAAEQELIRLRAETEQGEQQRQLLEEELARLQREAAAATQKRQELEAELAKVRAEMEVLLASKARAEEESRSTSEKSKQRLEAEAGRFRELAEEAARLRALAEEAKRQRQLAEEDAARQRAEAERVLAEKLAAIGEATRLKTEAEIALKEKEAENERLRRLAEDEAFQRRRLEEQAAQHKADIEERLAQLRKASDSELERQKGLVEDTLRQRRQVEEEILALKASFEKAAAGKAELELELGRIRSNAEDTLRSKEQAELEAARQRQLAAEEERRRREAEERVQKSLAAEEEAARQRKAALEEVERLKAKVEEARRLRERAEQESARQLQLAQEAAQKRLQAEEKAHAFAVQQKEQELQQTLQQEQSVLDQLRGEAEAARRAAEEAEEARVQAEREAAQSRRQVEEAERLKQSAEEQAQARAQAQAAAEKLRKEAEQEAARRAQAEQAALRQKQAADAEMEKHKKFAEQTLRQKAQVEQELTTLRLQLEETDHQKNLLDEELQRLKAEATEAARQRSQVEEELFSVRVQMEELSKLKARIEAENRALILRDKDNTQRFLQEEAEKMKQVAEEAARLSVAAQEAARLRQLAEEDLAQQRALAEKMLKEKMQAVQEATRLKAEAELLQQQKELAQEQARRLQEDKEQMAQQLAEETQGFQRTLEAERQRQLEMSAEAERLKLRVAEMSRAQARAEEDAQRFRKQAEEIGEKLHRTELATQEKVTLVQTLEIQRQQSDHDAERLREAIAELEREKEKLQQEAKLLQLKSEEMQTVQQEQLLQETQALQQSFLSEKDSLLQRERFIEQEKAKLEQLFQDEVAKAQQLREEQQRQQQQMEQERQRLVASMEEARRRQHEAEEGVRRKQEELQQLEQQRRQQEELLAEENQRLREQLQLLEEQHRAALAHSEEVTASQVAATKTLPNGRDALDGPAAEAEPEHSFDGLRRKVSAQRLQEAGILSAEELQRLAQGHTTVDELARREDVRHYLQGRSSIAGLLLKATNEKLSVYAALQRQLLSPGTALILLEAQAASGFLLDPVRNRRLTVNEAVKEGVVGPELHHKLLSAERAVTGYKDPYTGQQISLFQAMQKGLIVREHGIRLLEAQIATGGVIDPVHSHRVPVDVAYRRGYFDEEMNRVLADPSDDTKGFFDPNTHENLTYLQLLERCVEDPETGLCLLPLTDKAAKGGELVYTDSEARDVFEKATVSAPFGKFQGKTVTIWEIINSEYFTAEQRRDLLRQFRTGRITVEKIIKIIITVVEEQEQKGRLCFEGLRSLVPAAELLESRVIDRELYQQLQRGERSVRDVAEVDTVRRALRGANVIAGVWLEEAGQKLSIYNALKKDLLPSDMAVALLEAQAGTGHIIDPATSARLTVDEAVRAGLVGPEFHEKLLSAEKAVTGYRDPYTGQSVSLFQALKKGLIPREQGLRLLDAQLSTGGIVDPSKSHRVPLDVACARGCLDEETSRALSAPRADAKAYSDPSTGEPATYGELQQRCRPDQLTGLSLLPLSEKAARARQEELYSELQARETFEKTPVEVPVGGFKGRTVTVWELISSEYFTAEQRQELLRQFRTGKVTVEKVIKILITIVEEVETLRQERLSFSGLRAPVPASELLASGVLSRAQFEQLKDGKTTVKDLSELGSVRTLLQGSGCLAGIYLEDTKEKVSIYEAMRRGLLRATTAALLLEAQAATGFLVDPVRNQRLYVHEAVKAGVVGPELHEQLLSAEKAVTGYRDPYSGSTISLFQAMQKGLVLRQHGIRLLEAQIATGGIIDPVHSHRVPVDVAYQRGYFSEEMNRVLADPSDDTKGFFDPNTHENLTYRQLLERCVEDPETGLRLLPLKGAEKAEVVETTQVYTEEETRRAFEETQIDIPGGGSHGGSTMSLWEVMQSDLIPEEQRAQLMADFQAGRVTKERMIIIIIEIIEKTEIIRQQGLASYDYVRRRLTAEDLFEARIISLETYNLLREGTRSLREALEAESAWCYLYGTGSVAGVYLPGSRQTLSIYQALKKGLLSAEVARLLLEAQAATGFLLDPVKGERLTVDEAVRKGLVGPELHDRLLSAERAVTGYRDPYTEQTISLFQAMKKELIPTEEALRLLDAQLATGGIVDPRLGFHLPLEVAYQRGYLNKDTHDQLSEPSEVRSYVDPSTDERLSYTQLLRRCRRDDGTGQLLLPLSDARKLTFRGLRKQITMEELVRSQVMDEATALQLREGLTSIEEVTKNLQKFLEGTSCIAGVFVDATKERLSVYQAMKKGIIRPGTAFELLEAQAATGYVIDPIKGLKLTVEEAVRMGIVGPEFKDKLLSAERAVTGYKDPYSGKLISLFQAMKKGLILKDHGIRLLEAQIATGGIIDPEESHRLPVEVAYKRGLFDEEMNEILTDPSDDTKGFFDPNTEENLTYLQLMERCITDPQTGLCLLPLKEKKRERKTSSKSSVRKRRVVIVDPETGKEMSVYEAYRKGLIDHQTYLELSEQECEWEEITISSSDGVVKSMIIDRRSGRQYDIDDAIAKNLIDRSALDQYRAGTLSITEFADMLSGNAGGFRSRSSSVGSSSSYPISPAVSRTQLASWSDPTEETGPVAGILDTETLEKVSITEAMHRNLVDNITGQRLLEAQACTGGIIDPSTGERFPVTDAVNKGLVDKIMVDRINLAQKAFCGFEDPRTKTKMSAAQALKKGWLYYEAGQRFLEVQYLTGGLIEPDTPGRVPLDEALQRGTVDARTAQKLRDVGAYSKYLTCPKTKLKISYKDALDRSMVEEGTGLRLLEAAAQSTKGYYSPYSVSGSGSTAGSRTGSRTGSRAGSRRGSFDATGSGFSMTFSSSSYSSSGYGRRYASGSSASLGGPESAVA
# UniProt P62937, sequence (P62937 whole entry, looked up): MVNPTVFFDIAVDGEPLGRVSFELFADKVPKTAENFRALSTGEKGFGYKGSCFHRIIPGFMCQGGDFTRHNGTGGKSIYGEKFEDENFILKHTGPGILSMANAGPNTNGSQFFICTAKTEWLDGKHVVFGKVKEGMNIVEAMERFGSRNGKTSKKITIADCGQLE
# UniProt P30044, sequence (P30044 whole entry): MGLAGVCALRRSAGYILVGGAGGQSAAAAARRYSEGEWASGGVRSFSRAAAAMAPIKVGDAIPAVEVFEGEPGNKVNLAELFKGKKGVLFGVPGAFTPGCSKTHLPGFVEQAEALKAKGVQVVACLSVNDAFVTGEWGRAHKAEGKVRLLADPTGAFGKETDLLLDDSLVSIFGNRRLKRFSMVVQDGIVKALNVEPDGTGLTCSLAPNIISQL
row,Target,lysine labeling ratio R10:1
1,EHD2 (lysine site: K491) (UniProt Q9NZN4),1.25 (active)
2,ROBO1 (lysine site: K214) (UniProt Q9Y6N7),4.58
3,PPIA (lysine site: K155) (UniProt P62937),2.47
4,UniProt P04626 (lysine site: K200),6.23
5,CHCHD3 (lysine site: K37) (UniProt Q9NX63),1.57 (active)
6,SPTAN1 (lysine site: K1784) (UniProt Q13813),1.22 (active)
7,PDIA4 (lysine site: K245) (UniProt P13667),1.07 (active)
8,PRDX5 (lysine site: K142) (UniProt P30044),1.62 (active)
9,CLTC (lysine site: K1612) (UniProt Q00610),4.67
10,WDR1 (lysine site: K7) (UniProt O75083),0.76 (active)
11,UniProt Q9UKX5 (lysine site: K256),5.46
12,UniProt P23352 (lysine site: K411),2.12
13,FRAS1 (lysine site: K1628) (UniProt Q86XX4),3.34
14,ANPEP (lysine site: K379) (UniProt P15144),0.5 (active)
15,MCAM (lysine site: K134) (UniProt P43121),3.83
16,FSCN1 (lysine site: K43) (UniProt Q16658),1.7 (active)
17,UniProt Q15149 (lysine site: K3476),1.8 (active)
18,UniProt P62873 (lysine site: K15),3.12
19,UniProt P61978 (lysine site: K405),6.82
20,UniProt Q16181 (lysine site: K408),3.83

row,Target,lysine labeling ratio R10:1
1,UniProt Q8WXI7 (lysine site: K13714),7.68
2,UniProt Q15149 (lysine site: K1520),3.8
3,MYH9 (lysine site: K1492) (UniProt P35579),2.92
4,ALCAM (lysine site: K60) (UniProt Q13740),2.97
5,ERP29 (lysine site: K137) (UniProt P30040),6.12
6,UniProt Q9Y653 (lysine site: K49),1.54 (active)
7,ACTN4 (lysine site: K66) (UniProt O43707),4.43
8,SPTBN1 (lysine site: K832) (UniProt Q01082),2.42
9,SLC44A2 (lysine site: K210) (UniProt Q8IWA5),2.8
10,SDF4 (lysine site: K121) (UniProt Q9BRK5),1.36 (active)
11,CD9 (lysine site: K131) (UniProt P21926),7.57
12,RTN3 (lysine site: K998) (UniProt O95197),4.14
13,UniProt P62244 (lysine site: K71),3.24
14,FN1 (lysine site: K2354) (UniProt P02751),6.78
15,HSPG2 (lysine site: K4023) (UniProt P98160),5.16
16,KRT18 (lysine site: K407) (UniProt P05783),8.64
17,AGRN (lysine site: K77) (UniProt O00468),1.69 (active)
18,LPL (lysine site: K129) (UniProt P06858),1.65 (active)
19,STOML2 (lysine site: K145) (UniProt Q9UJZ1),3.01
20,PDCD5 (lysine site: K33) (UniProt O14737),4.82
